The values below come from PubChem BioAssay (NCI).

SMILES strings stand for the structures. The panel holds about 83,000 compounds, 20% with a hit somewhere; the sample as a whole holds those more often.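 Method: cells in 96-well plates; compound added at one concentration; 48 h incubation; percent growth measured; values under 10 scored active.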 Unmarked numbers belong to inactive results. The source made the active and inactive calls.

Among the test systems are HCT-15 colon; HT29 colon; SNB-75 CNS; SNB-19 CNS; U251 CNS; PC-3 prostate; SK-MEL-5 melanoma; UACC-62 melanoma; LOX IMVI melanoma; SK-MEL-28 melanoma; SK-MEL-2 melanoma; EKVX NSCLC; SN12C renal; UO-31 renal; TK-10 renal; ACHN renal; CAKI-1 renal; A498 renal; CCRF-CEM leukemia; MOLT-4 leukemia.
Holding throughout (assay): NCI-60 one-dose screen, 48 h (100 = growth as untreated, 0 = no growth, -100 = all killed)
Holding throughout (settings): 10 µM unless noted

As to `COc1cccc(CCC(=O)c2cc3c(N)c(C(=O)Nc4ccccc4)sc3nc2C)c1`, the growth was 17.5% in the assay on HCT-15 colon; 16.7% in the assay on HT29 colon; 9.14% (active) in the assay with SNB-75 CNS; 38.5% in the assay with SNB-19 CNS; 26.2% with U251 CNS; 49.8% in the assay with PC-3 prostate. In addition, the growth was 8.92% (active) in the assay on SK-MEL-5 melanoma; 28.3% with UACC-62 melanoma; 26.4% in the assay on LOX IMVI melanoma; 42% with SK-MEL-28 melanoma; 42.3% with SK-MEL-2 melanoma; 45.4% in the assay with EKVX NSCLC. For the same compound, the growth is 35% with SN12C renal; 34.8% with UO-31 renal; 70.9% with TK-10 renal; 56.3% with ACHN renal; 28.4% in the assay on CAKI-1 renal; 9.88% (active) in the assay on A498 renal. In addition, the growth in the assay with CCRF-CEM leukemia was 29.7%; with MOLT-4 leukemia, 22.2%.

Take `COc1cc(C2CC(c3cccc(Nc4ccncc4)c3)=NN2C(C)=O)cc(OC)c1OC` (stereo not given): the growth was 98% with HCT-15 colon; 78.5% with HT29 colon; 67.4% with SNB-75 CNS; 93% in the assay with SNB-19 CNS; 91.5% with U251 CNS; 84.2% in the assay on PC-3 prostate. For the same compound, the growth with SK-MEL-5 melanoma was 89.9%; with UACC-62 melanoma it was 93.9%; in the assay on LOX IMVI melanoma, 85.3%; in the assay on SK-MEL-28 melanoma, 96.6%; in the assay with SK-MEL-2 melanoma, 99.1%; with EKVX NSCLC it was 87.5%. The growth in the assay with SN12C renal was 94%; in the assay on UO-31 renal, 89.1%; in the assay on TK-10 renal, 97.7%; in the assay with ACHN renal it was 99.5%; in the assay on CAKI-1 renal it was 78.9%; with A498 renal, 94.1%. Besides, the growth in the assay with CCRF-CEM leukemia was 92.7%; with MOLT-4 leukemia, 84.4%.

As to `C#Cc1cccc(NC(=O)Nc2ccc(NC(=O)CCl)cc2)c1`, the growth with HCT-15 colon is -63.1% [8.25 µM] (active); in the assay on HT29 colon it was -69.5% [8.25 µM] (active); with SNB-75 CNS, -27.9% [8.25 µM] (active); with SNB-19 CNS it was 32.4% [8.25 µM]; with U251 CNS it was -72% [8.25 µM] (active); in the assay with PC-3 prostate, 8.79% [8.25 µM] (active). In addition, the growth with SK-MEL-5 melanoma was -73.9% [8.25 µM] (active); in the assay with UACC-62 melanoma it was -44.3% [8.25 µM] (active); in the assay on LOX IMVI melanoma, -74.9% [8.25 µM] (active); in the assay with SK-MEL-28 melanoma it was 67.6% [8.25 µM]; with SK-MEL-2 melanoma, -25% [8.25 µM] (active); in the assay with EKVX NSCLC, 88.3% [8.25 µM]. Also, the growth with SN12C renal was -9.22% [8.25 µM] (active); in the assay on UO-31 renal, -97.4% [8.25 µM] (active); in the assay with TK-10 renal, -71.4% [8.25 µM] (active); in the assay on ACHN renal, -99.5% [8.25 µM] (active); with CAKI-1 renal, 9.01% [8.25 µM] (active); in the assay on A498 renal, 76.4% [8.25 µM]. Further, the figures for the growth in the assay with CCRF-CEM leukemia and with MOLT-4 leukemia were -29.8% [8.25 µM] (active) and -9.78% [8.25 µM] (active), respectively.

As for `CC(=O)c1c(C)[nH]c(-c2nc3ccc(N4CCN(C)CC4)cc3[nH]2)c1-c1ccccc1`, the growth with HCT-15 colon is 14.9%; with HT29 colon, 14.5%; in the assay with SNB-75 CNS it was -10.6% (active); in the assay with SNB-19 CNS, 33.2%; in the assay on U251 CNS, 44.7%; with PC-3 prostate it was 32%. Also, the growth in the assay with SK-MEL-5 melanoma is 11.8%; in the assay on UACC-62 melanoma, 14.3%; in the assay on LOX IMVI melanoma, 6.13% (active); in the assay with SK-MEL-28 melanoma, 47.3%; in the assay with SK-MEL-2 melanoma, 48.6%; in the assay with EKVX NSCLC, 35.5%. Moreover, the growth in the assay with SN12C renal is 37.7%; in the assay on UO-31 renal, 5.51% (active); in the assay with TK-10 renal, 23.9%; with ACHN renal, 19.4%; with CAKI-1 renal, 7.67% (active); in the assay with A498 renal, 31.8%. Further, the growth in the assay with CCRF-CEM leukemia was 49.1%; with MOLT-4 leukemia, 50.7%.

In the case of `COc1ccccc1/C=C1\COc2ccc(-c3ccccc3)cc2C1=O`, the growth was 22.7% with HCT-15 colon; 5.36% (active) in the assay on HT29 colon; 42.2% with SNB-75 CNS; 69.1% in the assay on SNB-19 CNS; 17.3% with U251 CNS; 27.2% in the assay on PC-3 prostate. In addition, the growth in the assay with SK-MEL-5 melanoma is 27.5%; with UACC-62 melanoma, 40.6%; with LOX IMVI melanoma, 18.7%; in the assay with SK-MEL-28 melanoma, 57.3%; in the assay on SK-MEL-2 melanoma, 44.7%; in the assay on EKVX NSCLC it was 94%. Further, the growth in the assay with SN12C renal is 54%; in the assay on UO-31 renal, 49.3%; in the assay with TK-10 renal it was 52%; in the assay with ACHN renal, 60.8%; with CAKI-1 renal, 86.4%; with A498 renal, 42.8%. Moreover, the growth with CCRF-CEM leukemia was -25.3% (active); with MOLT-4 leukemia, -18% (active).

Regarding `COc1ccc(-c2nc(SCCC(C)C)nc(N/N=C(/C)c3ccc(C)cc3)c2C#N)cc1`, the growth with HCT-15 colon was 92.9%; with HT29 colon it was 112%; in the assay with SNB-75 CNS, 84%; with SNB-19 CNS it was 86.8%; in the assay on U251 CNS, 103%; in the assay with PC-3 prostate it was 85.8%. Besides, the growth in the assay with SK-MEL-5 melanoma was 94.3%; in the assay with UACC-62 melanoma, 87.4%; in the assay with LOX IMVI melanoma it was 91%; with SK-MEL-28 melanoma it was 103%; in the assay on SK-MEL-2 melanoma, 106%; in the assay on EKVX NSCLC, 90.8%. Further, the growth is 75% in the assay with SN12C renal; 66% with UO-31 renal; 107% with TK-10 renal; 89.6% with ACHN renal; 83.2% in the assay on CAKI-1 renal; 99.4% in the assay with A498 renal. Further, the results for the growth in the assay on CCRF-CEM leukemia and in the assay with MOLT-4 leukemia were 94.4% and 88.3%, respectively.

Take `CCOC(=O)c1cnc2c(cnn2CC)c1NN=C(C)C`: the growth in the assay on HCT-15 colon is 86%; in the assay with HT29 colon it was 84.7%; in the assay with SNB-75 CNS, 69%; in the assay with SNB-19 CNS, 87.6%; in the assay on U251 CNS it was 90.4%; in the assay with PC-3 prostate, 98.4%. In addition, the growth was 90.4% in the assay with SK-MEL-5 melanoma; 79.3% in the assay with UACC-62 melanoma; 90.7% in the assay on LOX IMVI melanoma; 113% in the assay with SK-MEL-28 melanoma; 40% with SK-MEL-2 melanoma; 93% in the assay with EKVX NSCLC. The growth is 105% in the assay on SN12C renal; 68.4% with UO-31 renal; 87.3% with TK-10 renal; 84.1% in the assay on ACHN renal; 100% in the assay with CAKI-1 renal; 68% in the assay on A498 renal. In addition, the growth in the assay with CCRF-CEM leukemia is 92%; with MOLT-4 leukemia it was 81%.

On to `CCN(CC)CCCC(C)Nc1cc(-c2cccc(OC(F)(F)F)c2)nc2ccc(N3CCCC3)cc12` (stereo not given), for which the growth in the assay with HCT-15 colon was -14.1% (active); in the assay with HT29 colon it was -24.1% (active); with SNB-75 CNS, 66.5%; in the assay with SNB-19 CNS, 24.2%; in the assay on U251 CNS it was -58.4% (active); with PC-3 prostate, 14.3%. In addition, the growth with SK-MEL-5 melanoma is -98.1% (active); with UACC-62 melanoma, -86.5% (active); in the assay with LOX IMVI melanoma, -80.5% (active); with SK-MEL-28 melanoma it was -93% (active); in the assay on SK-MEL-2 melanoma, -71.2% (active); in the assay with EKVX NSCLC it was 49.9%. Moreover, the growth is 38.1% in the assay on SN12C renal; 23.7% in the assay with UO-31 renal; 12.2% in the assay on TK-10 renal; -19.5% (active) in the assay on ACHN renal; -53% (active) with CAKI-1 renal; 29.4% with A498 renal. The growth was -22.4% (active) with CCRF-CEM leukemia and 2.34% (active) in the assay with MOLT-4 leukemia.
